The campaign covered roughly 87,000 compounds. About 360 (0.41%) were called active. The sample holds actives, similar compounds and a random draw of the others, so the mix is not that of the screen. Values without a mark were called inactive. Rule as the data show it: active = cytotoxicity above about 50%; inactive = the rest.
test: HT1080 cell viability loss – fluorescence readout (AID 620); conditions: at 10 µM, active compounds read high;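 also: cells exposed to compound overnight then 4 h with Alamar Blue; 0% = vehicle DMSO and 100% = killing control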

SMILES | cytotoxicity
CCOc1ccc(S(=O)(=O)Nc2cc(OC)ccc2OC)cc1 | 59.8% (active)
Cc1nc2ccccc2n1-c1nc(-c2ccco2)cc(C(F)(F)F)n1 | 65.2% (active)
CC1CCc2c(sc3ncnc(SCC(=O)c4ccccc4)c23)C1 (centres undefined) | 4.4%
CCOC(=O)c1[nH]c(C)c(C(=O)NCc2ccc(C)cc2)c1C | -8.9%
COc1ccc(C(=O)SC2=NCCS2)cc1 | -11.1%
COc1cccc(C2c3c(-c4cc(Cl)c(C)cc4O)n[nH]c3C(=O)N2Cc2cccnc2)c1 (centres undefined) | -4.8%
CCCC1=Nc2cc(C(=O)NCCCOCC)ccc2Sc2ccccc21 | 63.8% (active)
Cc1cccc(NS(=O)(=O)Cc2ccccc2)n1 | -2.7%
c1ccc(-c2nc3ccccc3nc2N2CCOCC2)cc1 | 19.1%
CCOC(=O)CCP(=O)(O)C(C)(O)c1ccccc1 (centres undefined) | -7.3%
CC(C)CC(C(=O)NC1CCCC1)N(Cc1cccs1)C(=O)c1snc(C(N)=O)c1N (centres undefined) | -7.5%
C=CCn1c(N2C(=O)CC(Cc3ccccc3)C2=O)nc2ccccc21 (centres undefined) | 5.8%
C/C=C(\CS(=O)(=O)c1ccccc1)S(=O)(=O)c1ccccc1 | -9.9%
CC1(C)Cc2nc3sc4c(=O)n(CC(=O)NCc5ccco5)cnc4c3cc2CO1 | 15.9%
CCCCCc1ccc(-c2ccc(=O)[nH]n2)cc1 | 15.3%
O=C(NCC(c1cccnc1)N1CCN(c2ccccc2F)CC1)c1ccccc1 (centres undefined) | -1.1%
CN1CC[n+]2c(CN3C(=O)c4ccccc4C3=O)csc21 | 15.5%
O=C(N1CCOCC1)C12CC3CC(C1)CC(C(=O)N1CCOCC1)(C3)C2 | -17.8%
CC1(C)CC(=O)C(C2C3=C(CC(C)(C)CC3=O)Oc3ccccc32)=C(O)C1 (centres undefined) | -2.6%
CCOC(=O)c1[nH]c(C)c(C(=O)Nc2ccc(F)cc2)c1C | -9.3%
O=C(Nc1ccc2nc(-c3cccs3)[nH]c2c1)c1cccs1 | 17%
Cc1cc(NC(=O)CSc2nnc3c(C)cc4c(C)ccc(C)c4n23)no1 | 58.9% (active)
O=C(NC1CCN(C(=O)N2c3ccccc3Sc3ccccc32)CC1)c1ccco1 | 3.2%
Cc1cc(NC(=O)CSc2nnc3c(C)cc4cc(C)c(C)cc4n23)no1 | 11.9%
CNC(=O)[C@@]1(Cc2ccccc2)C=C[C@@H](C)N1C(=O)OC | -24.6%

SMILES | cytotoxicity
COc1ccc(-n2nnc3c(=O)n(C/C=C/c4ccccc4)cnc32)cc1 | -3.8%
O=C1NCCCC1C(=O)N1CCN(C(=O)C2CCCNC2=O)CC1 (centres undefined) | -7.4%
COc1ccccc1/C=N/n1c(C)nnc1-n1nc(C)cc1C | 9.8%
CCOC(=O)c1ccc(NC(=O)CC2C(=O)N(c3ccc(F)cc3)C(=O)N2CCC(C)C)cc1 (centres undefined) | 4.5%
Cc1ccc(Oc2ccc(S(=O)(=O)N3CCOCC3)cc2C(N)=O)c(-n2nc3ccccc3n2)c1 | 53.4% (active)
COc1ccc(NS(=O)(=O)c2cc(OC)ccc2NC(=O)c2cc(C)oc2C)cc1 | 54% (active)
CCOc1ccccc1NC(=O)CN(c1cc(C)cc(C)c1)S(=O)(=O)c1c(C)noc1C | -7.8%
COc1ccc(-c2cc(C(F)(F)F)n3nc(C)cc3n2)cc1 | -1.8%
CN=C1SC(CC(=O)Nc2sc3c(c2C#N)CCCC3)C(=O)N1C (centres undefined) | 1.2%
COc1ccc(N2CCN(C(=O)CN(Cc3ccc(Cl)cc3)S(C)(=O)=O)CC2)cc1 | -6.4%
COc1ccc(C2=NOC(C(=O)NCc3ccc(F)cc3)C2)cc1OC (centres undefined) | 57.2% (active)
CCn1ncc(C2=NOC(C(=O)NCc3ccc(Cl)cc3)C2)c1C (centres undefined) | 71.2% (active)
O=C(O)C1CC=CCC1C(=O)N1CCc2ccccc21 (centres undefined) | -3.6%
CCCNC(=O)C1CCN(c2ccc(S(=O)(=O)N3CCOCC3)cc2Cl)CC1 | -9.5%
O=C(c1cnn2cccnc12)N1CCN(c2ccccc2)CC1 | 6.5%
CCOC(=O)CNc1c(-c2ccc(OC)cc2)nc2ccc(Cl)cn12 | 73.3% (active)
CCOC(=O)CNc1c(-c2ccccc2)nc2ccc(Cl)cn12 | 24.2%
CN1/C(=C\C(=O)C(F)F)C(C)(C)c2ccccc21 | -3.2%
Cn1c(N)c(C(=O)COC(=O)c2ccco2)c(=O)n(C)c1=O | -0.9%
COC(F)(C(=O)Nc1ccc2c(c1)C(=O)NC2=O)C(F)(F)F (centres undefined) | 0.1%
COc1cc(C(=O)N2CCN(C(=O)c3ccccc3)CC2)cc(OC)c1OC | -2.8%
Brc1ccc(C2C3=C(Nc4ncnn42)c2ccccc2OC3c2ccncc2)cc1 (centres undefined) | 44.4%
COc1cccc2c1C(=O)c1c(O)c3c(c(O)c1C2=O)C[C@@](O)(C(=O)CO)C[C@@H]3O[C@H]1C[C@H](N)[C@H](O)[C@H](C)O1 | 53.8% (active)
COc1ccccc1NC(=O)c1oc2ccccc2c1NC(=O)c1ccco1 | 0.3%

Source: PubChem BioAssay AID620 (Sanford-Burnham Center for Chemical Genomics, 2007)
